# DUX4 txn inh – DUX4-mediated transcription inhibition. 293T-iDUX4 ZSCAN4-Gaussia luciferase reporter, 24 h; active compounds read low. activity change, negative = inhibition, % (test concentration not listed). 37,000 compounds, 0.8% hits;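 active = mean inhibition of at least 10% in the main channel, exceeding the control channel by a set limit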;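 also: 0% = median of neutral control wells and -100% = median of positive control wells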
# * marks the source's active call; other numbers are inactive results; ! = not active in a repeat. The full list was thinned out, with hits kept by preference.
SMILES,DUX4 txn inh
COc1ccc2c3c(n(C)c2c1)[C@@H](CO)N(CC1CC1)CC31CN(C(=O)c2ccc(F)cc2)C1,-26*
C[C@@H]1CN([C@H](C)CO)C(=O)c2c(c3ccccc3n2C)-c2ccccc2CO[C@H]1CN(C)Cc1ccc(O)cc1,8
N#Cc1ccc(-c2ccc(C3[C@@H]4CN(C(=O)Nc5ccc(C(F)(F)F)cc5)C[C@H]3N4)cc2)cc1 (some centres undefined),-49*!
CN1CCCCN2[C@H](CO)[C@H](c3ccc(C#Cc4ccccc4F)cc3)[C@@H]2C1,6
CCC(=O)N1CC2(C1)CN(Cc1ccc(OC)cc1)[C@H](CO)c1[nH]c3cc(OC)ccc3c12,2
CO[C@@H]1CN(C)C(=O)c2cc(NS(C)(=O)=O)ccc2OC[C@@H](C)N(C(=O)NC(C)C)C[C@H]1C,7
C[C@@H]1CN([C@H](C)CO)C(=O)c2c(c3ccccc3n2C)-c2ccccc2CO[C@@H]1CN(C)Cc1ccc(O)cc1,-8
O=C(C1CCCC1)N1CC2(C1)[C@@H](c1ccccc1)[C@H](CO)N2Cc1ccccc1F,-7
CCNC(=O)[C@H]1[C@H](CO)[C@H]2Cn3c(ccc(C4=CCCC4)c3=O)[C@@H]1N2Cc1ccccc1,-9
C[C@@H]1CN([C@H](C)CO)C(=O)c2c(c3ccccc3n2C)-c2ccccc2CO[C@H]1CN(C)Cc1ccccc1C(F)(F)F,-49*
O=C(C[C@@H]1CC[C@H]2[C@@H](COC[C@@H](O)CN2Cc2cccc(C(F)(F)F)c2)O1)NCCc1ccncc1,7
COc1ccc(NC(=O)N2C[C@@H]3N[C@H](C2)C3c2ccc(-c3cccc(F)c3)cc2)cc1 (some centres undefined),-4
CCCNC(=O)N1CC2(CCN(S(=O)(=O)CC)CC2)c2c(n(C)c3cc(OC)ccc23)[C@@H]1CO,12
O=C(Nc1ccc(Cl)cc1)N[C@@H]1CC[C@@H](CCn2cc(-c3ccccc3F)nn2)O[C@@H]1CO,-2
COc1ccc(C#Cc2ccc([C@@H]3[C@H](CO)N4CCCCN(Cc5ccncc5)C[C@@H]34)cc2)cc1,0
Cc1ccccc1-c1ccc([C@H]2[C@H]3CN(S(C)(=O)=O)CCCCN3[C@H]2CO)cc1,-6
CCC(=O)Nc1ccc2c(c1)C(=O)N(C)C[C@@H](OC)[C@@H](C)CN(CC1CCOCC1)[C@H](C)CO2,-2
COc1ccccc1C(=O)Nc1ccc2c(c1)OC[C@H](C)N(CC1CC1)C[C@H](C)[C@H](OC)CN(C)C2=O,1
OC[C@@H]1[C@H](c2ccc(-c3cccc(F)c3)cc2)[C@@H]2CN(CCC(F)(F)F)CCCCN12,-6
O=C(c1cccc(F)c1)N1CC[C@@H]2[C@H]1c1cc(C#Cc3ccc(F)cc3)ccc1N[C@@H]2CO,-14*
Cc1cccc(-c2ccc(C3[C@@H]4CN(C(=O)C5CCOCC5)C[C@H]3N4)cc2)c1 (some centres undefined),7
Cc1ccccc1S(=O)(=O)N1[C@H](C#N)[C@H](c2ccc(-c3ccccc3)cc2)[C@H]1CO,0
COc1ccc2c3c(n(C)c2c1)[C@@H](CO)N(S(C)(=O)=O)CC31CCN(CC2CCCCC2)CC1,-21*
O=C(NCc1ccc(F)cc1)[C@H]1[C@H](CO)[C@H]2Cn3c(cccc3=O)[C@@H]1N2Cc1cccnc1,2
CCC(=O)N1[C@H](CO)[C@H]2c3ccccc3N(C(=O)c3cccc(OC)c3)C[C@H]21,-4
SMILES,DUX4 txn inh
CN(C)C(=O)c1cccc(-c2ccc(C3[C@@H]4CN(Cc5ccccc5F)C[C@H]3N4)cc2)c1 (some centres undefined),-18*!
c1cncc(-c2ccc(C3[C@@H]4CN(Cc5nccs5)C[C@H]3N4)cc2)c1 (some centres undefined),-35*!
CCCN1[C@@H]2Cn3c(ccc(-c4ccccc4)c3=O)[C@H]1[C@@H](C(=O)N1CCCCC1)[C@@H]2CO,-4
CCS(=O)(=O)N1CCCCN2[C@H](CO)[C@@H](c3ccc(-c4ccccc4C)cc3)[C@@H]2C1,10
CO[C@H]1CN(C)C(=O)c2ccc(NC(=O)c3cc(C)on3)cc2OC[C@H](C)N(CC2CC2)C[C@H]1C,1
C[C@@H]1CN([C@H](C)CO)C(=O)c2cc(/C=C/c3ccccc3)cnc2O[C@@H]1CN(C)C(=O)c1ccc2c(c1)OCO2,-5
COc1ccc(NC(=O)Nc2ccc3c(c2)[C@H]2C[C@H](CC(=O)NCc4ccccc4F)O[C@H](CO)[C@H]2O3)cc1,-4
COc1ccc(CN2C[C@@H](O)COC[C@H]3O[C@@H](CC(=O)N(C)C)CC[C@@H]32)cc1,2
C[C@H]1CN([C@@H](C)CO)C(=O)CCCn2nncc2CO[C@@H]1CN(C)Cc1ccc(C(F)(F)F)cc1,-4
COc1cccc(S(=O)(=O)N2CCCCN3[C@H](CO)[C@H](c4ccc(C#CCC(C)C)cc4)[C@@H]3C2)c1,-49*
N#Cc1ccc(-c2ccc(C3[C@H]4CNC[C@@H]3N4C(=O)Nc3ccc(Cl)cc3)cc2)cc1 (some centres undefined),5
COc1ccccc1CN1C[C@@H]2N[C@H](C1)C2c1ccc(-c2ccccc2)cc1 (some centres undefined),-46*

# High-throughput results from PubChem BioAssay.
